Laboratory results taken from PubChem BioAssay.
The source made the active and inactive calls.

Columns and labels:
[1] = binders of probe aFSTL3 on microarray, primary screen, stem cell growth factor project, biochemical, small-molecule microarray, fluorescence 635/667 (AID 1064); details: higher = more signal;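 further: measures binding of the biotinylated anti-FSTL3 antibody to printed compounds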
[2] = binders from COS7 lysate, DM2A8 probe, primary screen, torsin A project, cell lysate, small-molecule microarray, fluorescence 635/667 (AID 1065); details: higher = more signal, COS7 lysate expressing mutant human TOR1A
[3] = binders of probe aFGF2 on microarray, primary screen, stem cell growth factor project, biochemical, small-molecule microarray, fluorescence 635/667 (AID 1067); details: higher = more signal;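 further: measures binding of biotinylated aFGF2 protein to printed compounds on slides; z-score merges feature fluorescence and signal-to-noise across triplicate slides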
[4] = binders of probe aFGF10 on microarray, primary screen, stem cell growth factor project, biochemical, small-molecule microarray, fluorescence 635/667 (AID 1071); details: higher = more signal;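 further: score merges 667 nm spot intensity and signal to noise from triplicate slides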
[5] = target: Neurogenic locus notch homolog protein 2 (Homo sapiens) (UniProt Q04721); test: Notch2 binders on small-molecule microarrays, primary screen, biochemical, small-molecule microarray, 635 nm fluorescence, stem cell growth factors (AID 1073); details: Notch2 binding, higher = more signal
Chain of Neurogenic locus notch homolog protein 2 (Homo sapiens) (Q04721 whole entry, looked up, canonical isoform): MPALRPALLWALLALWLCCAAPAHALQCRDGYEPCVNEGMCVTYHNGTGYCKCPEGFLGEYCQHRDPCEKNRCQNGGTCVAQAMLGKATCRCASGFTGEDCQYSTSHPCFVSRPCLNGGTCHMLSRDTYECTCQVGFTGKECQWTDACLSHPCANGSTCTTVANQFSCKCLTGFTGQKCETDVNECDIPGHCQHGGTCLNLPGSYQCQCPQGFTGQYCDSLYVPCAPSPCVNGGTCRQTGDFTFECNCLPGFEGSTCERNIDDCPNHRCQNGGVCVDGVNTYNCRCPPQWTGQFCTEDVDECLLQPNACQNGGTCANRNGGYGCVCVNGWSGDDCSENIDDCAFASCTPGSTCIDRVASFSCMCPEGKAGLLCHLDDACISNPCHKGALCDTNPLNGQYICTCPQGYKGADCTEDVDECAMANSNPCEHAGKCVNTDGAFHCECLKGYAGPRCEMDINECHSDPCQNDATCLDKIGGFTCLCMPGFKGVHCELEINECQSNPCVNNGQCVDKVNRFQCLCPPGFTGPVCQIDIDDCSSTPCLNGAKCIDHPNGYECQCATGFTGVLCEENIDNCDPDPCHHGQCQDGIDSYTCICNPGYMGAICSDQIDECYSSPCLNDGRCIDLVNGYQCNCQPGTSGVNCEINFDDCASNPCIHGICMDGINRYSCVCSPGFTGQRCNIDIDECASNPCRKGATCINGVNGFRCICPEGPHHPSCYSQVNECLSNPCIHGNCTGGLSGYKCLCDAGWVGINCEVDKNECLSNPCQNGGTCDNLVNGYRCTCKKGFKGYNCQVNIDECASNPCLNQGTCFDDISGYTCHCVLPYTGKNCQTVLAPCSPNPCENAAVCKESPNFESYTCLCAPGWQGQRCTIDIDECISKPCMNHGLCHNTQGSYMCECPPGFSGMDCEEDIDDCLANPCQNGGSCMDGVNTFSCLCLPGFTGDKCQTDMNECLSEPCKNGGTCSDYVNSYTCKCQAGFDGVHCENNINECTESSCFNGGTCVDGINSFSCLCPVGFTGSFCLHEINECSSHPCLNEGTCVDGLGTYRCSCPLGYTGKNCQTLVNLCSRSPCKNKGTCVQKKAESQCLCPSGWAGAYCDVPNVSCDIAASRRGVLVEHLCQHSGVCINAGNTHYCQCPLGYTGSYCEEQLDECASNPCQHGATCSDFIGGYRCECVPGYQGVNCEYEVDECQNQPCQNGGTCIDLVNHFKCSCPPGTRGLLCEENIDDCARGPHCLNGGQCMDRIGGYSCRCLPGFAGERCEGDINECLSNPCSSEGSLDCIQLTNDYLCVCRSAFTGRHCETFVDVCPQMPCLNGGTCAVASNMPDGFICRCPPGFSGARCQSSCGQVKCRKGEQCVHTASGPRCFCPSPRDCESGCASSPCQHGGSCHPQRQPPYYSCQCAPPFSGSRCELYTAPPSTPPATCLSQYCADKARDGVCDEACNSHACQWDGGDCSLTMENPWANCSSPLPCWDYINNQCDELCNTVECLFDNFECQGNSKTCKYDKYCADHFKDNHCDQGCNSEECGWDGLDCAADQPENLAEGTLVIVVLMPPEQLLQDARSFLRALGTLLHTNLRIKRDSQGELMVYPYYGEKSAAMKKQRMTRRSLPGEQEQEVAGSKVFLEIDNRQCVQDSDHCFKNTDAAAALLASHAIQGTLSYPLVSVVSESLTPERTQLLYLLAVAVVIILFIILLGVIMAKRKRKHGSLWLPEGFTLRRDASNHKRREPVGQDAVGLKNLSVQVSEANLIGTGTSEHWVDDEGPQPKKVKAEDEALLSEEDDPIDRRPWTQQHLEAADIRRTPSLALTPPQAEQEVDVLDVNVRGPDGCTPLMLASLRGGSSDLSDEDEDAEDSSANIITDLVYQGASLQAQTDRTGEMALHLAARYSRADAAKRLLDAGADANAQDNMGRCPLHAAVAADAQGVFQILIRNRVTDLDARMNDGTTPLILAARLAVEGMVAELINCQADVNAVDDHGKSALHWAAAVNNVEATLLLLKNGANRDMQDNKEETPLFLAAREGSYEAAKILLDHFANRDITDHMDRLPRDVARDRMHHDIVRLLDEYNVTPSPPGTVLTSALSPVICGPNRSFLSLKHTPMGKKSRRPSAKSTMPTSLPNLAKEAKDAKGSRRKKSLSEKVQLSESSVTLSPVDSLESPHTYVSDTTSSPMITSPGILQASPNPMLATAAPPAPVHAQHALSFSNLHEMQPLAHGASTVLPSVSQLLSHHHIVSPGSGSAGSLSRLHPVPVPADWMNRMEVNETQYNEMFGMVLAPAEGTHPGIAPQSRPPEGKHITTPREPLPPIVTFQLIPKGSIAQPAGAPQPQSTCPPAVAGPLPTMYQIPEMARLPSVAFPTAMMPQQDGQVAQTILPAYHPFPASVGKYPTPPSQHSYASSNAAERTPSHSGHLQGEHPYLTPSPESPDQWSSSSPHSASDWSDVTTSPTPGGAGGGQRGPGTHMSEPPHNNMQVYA

[6] = target: Pro-neuregulin-1, membrane-bound isoform (Homo sapiens) (UniProt Q02297); test: NRG1 binders on small-molecule microarrays, primary screen, psychiatric disease protein project, biochemical, small-molecule microarray, fluorescence 635/667 (AID 1075); details: NRG1 binding, 635 nm fluorescence, higher = more signal;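 further: score combines 667 nm spot fluorescence with signal to noise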
Chain of Pro-neuregulin-1, membrane-bound isoform (Homo sapiens) (Q02297 whole entry, looked up, the tested form may be a part, canonical isoform): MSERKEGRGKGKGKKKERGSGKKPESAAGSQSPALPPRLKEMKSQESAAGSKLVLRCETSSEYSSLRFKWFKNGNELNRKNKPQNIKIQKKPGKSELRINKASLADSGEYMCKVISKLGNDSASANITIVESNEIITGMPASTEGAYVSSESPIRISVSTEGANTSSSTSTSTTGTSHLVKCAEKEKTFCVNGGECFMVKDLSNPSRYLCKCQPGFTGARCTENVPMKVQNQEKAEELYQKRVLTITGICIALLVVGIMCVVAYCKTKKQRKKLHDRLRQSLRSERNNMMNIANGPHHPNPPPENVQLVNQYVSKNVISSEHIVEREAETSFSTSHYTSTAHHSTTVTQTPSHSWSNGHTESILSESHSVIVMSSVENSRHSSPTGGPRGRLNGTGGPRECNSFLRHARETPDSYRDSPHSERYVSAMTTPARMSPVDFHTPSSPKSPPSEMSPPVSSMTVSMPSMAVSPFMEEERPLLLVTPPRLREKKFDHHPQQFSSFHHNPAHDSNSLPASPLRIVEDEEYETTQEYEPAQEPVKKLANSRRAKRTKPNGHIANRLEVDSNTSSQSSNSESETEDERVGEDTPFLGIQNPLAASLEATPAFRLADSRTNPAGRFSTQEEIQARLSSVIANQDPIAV

[7] = system: Neuregulin-1 EGF-like domain; test: binders of neuregulin-1 EGF-like domain, primary screen, biochemical, small-molecule microarray, 635 nm fluorescence (AID 1081); details: small-molecule microarray binding, higher = more signal;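 further: binding of the protein to compounds printed on small-molecule microarray slides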
[8] = FRG1 promoter luciferase signal modulators, primary screen, FRG1 inhibition for FSHD, cell-based, C2C12 myotubes, firefly/Renilla luciferase, luminescence (AID 1084); details: higher = more signal, called active from +8 up or from −8 down
[9] = binders of probe aFST on microarray, primary screen, stem cell growth factor project, biochemical, small-molecule microarray, fluorescence 635/667 (AID 1086); details: higher = more signal;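 further: score merges 667 nm fluorescence with signal-to-noise of each printed compound spot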
[10] = binders of probe aHhip on microarray, primary screen, stem cell growth factor project, biochemical, small-molecule microarray, fluorescence 635/667 (AID 1087); details: higher = more signal;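 further: score merges spot fluorescence at 667nm with spot signal to noise ratio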
[11] = system: PRMT1 (protein arginine N-methyltransferase 1); test: PRMT1 binders on small-molecule microarrays, primary screen, biochemical, small-molecule microarray, 635 nm fluorescence (AID 1088); details: small-molecule microarray binding, higher = more signal;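 further: binding of Prmt1 protein to compounds spotted on small-molecule microarray slides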
[12] = yeast growth modulation, basal conditions, primary screen, YJM789 clinical isolate, OD600, 24 h (AID 1089);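 further: growth of clinical yeast isolate S. cerevisiae YJM 789 seeded 1000 cells per well; test concentration not given here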; details: S. cerevisiae YJM789 growth, higher = more signal, called active from +8 up or from −8 down
[13] = fission yeast growth modulation, primary screen, strain 972, OD600, 24 h, no modulator (AID 1090);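 further: basal condition with compound alone and no growth modifier present; test concentration not given here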; details: S. pombe 972 growth, higher = more signal, called active from +8 up or from −8 down
[14] = S. cerevisiae growth modulation with rapamycin, primary screen, strain BY4716, OD600, 96 h (AID 1091); details: higher = more signal, called active from +8 up or from −8 down; further: test concentration not given here
[15] = target: Torsin-1A-interacting protein 2 (Homo sapiens) (UniProt Q8NFQ8); test: LULL1 binders on small-molecule microarray, primary screen, cell lysate, human LULL1 lysate, 635/667 nm fluorescence (AID 1092); details: hLULL1 lysate binding, 635 nm fluorescence, higher = more signal;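 further: probe is lysate of COS7 cells overexpressing human LULL1; score merges per-feature 667 nm fluorescence with signal-to-noise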
Chain of Torsin-1A-interacting protein 2 (Homo sapiens) (Q8NFQ8 whole entry, looked up): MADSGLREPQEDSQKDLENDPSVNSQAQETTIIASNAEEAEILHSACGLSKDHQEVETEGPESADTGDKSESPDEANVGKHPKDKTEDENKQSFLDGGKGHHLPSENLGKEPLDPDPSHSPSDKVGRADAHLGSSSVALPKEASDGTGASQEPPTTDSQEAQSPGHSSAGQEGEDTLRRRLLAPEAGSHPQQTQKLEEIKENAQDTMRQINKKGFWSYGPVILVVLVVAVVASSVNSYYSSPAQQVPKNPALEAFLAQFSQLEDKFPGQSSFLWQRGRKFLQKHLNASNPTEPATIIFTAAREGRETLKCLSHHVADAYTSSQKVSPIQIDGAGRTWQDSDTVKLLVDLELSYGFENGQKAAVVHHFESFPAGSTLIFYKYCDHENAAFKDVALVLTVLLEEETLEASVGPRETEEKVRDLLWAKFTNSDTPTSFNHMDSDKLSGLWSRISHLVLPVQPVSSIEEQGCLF

[16] = E. coli growth modulation, two-sided OD650, primary screen, E. coli filamentation project, strain DRC41, 24 h (AID 1093); details: OD650, 24 h, higher = more signal, called active from +8 up or from −8 down;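 further: MC1000 strain lacking acrAB efflux and sulA so SOS filamentation is blocked; test concentration not given here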
[17] = small-molecule microarray binders of probe aLefty2, primary screen, biochemical, biotinylated probe, 635/667 nm fluorescence (AID 1094); details: higher = more signal;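 further: score merges spot fluorescence near 667 nm with spot signal-to-noise ratio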
[18] = system: Noggin (protein binding on small-molecule microarray); test: Noggin binders on small-molecule microarray, primary screen, biochemical, 635/667 nm fluorescence (AID 1095); details: 635 nm fluorescence, higher = more signal;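 further: score merges 667 nm feature fluorescence with signal to noise over triplicate slides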
[19] = target: Neurogenic locus notch homolog protein 3 (Homo sapiens) (UniProt Q9UM47); test: NOTCH3 binders on small-molecule microarray, primary screen, biochemical, 635/667 nm fluorescence (AID 1096); details: NOTCH3 binding, 635 nm fluorescence, higher = more signal
[20] = small-molecule microarray binders of probe aEGFR, primary screen, biochemical, biotinylated probe, 635/667 nm fluorescence (AID 1097); details: higher = more signal;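 further: probe is a biotinylated anti-EGFR antibody binding compounds printed on slides; score combines fluorescence near 667 nm and signal to noise of each spot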

SMILES	composite z-score [1]	composite z-score [2]	composite z-score [3]	composite z-score [4]	composite z-score [5]	composite z-score [6]	composite z-score [7]	z-score [8]	composite z-score [9]	composite z-score [10]	composite z-score [11]	z-score [12]	z-score [13]	z-score [14]	composite z-score [15]	z-score [16]	composite z-score [17]	composite z-score [18]	composite z-score [19]	composite z-score [20]
C=C(CCCC)/C(=C/C[C@@H](OC(C)=O)c1ccc(CO)o1)c1cc(C(=O)OC)ccc1OC	-0.557	0.273	-0.0985	0.866	0.621	1.01	1.28	-0.129 (inactive)	0.435	0.0826	1.57	0.562 (inactive)	-0.911 (inactive)	0.28 (inactive)	2.75	-0.12 (inactive)	-0.134	1.44	1.06	0.021
CCCCC(CC)C(O)C1C=CC2C(=O)N(c3ccccc3)C(=O)C2N1Nc1ccc([N+](=O)[O-])cc1 (stereo not given)	-0.294	0.153	0.141	0.848	1.73	1.88	1.26	-1.62 (inactive)	1.1	-0.234	1.55	-0.777 (inactive)	-0.126 (inactive)	1.44 (inactive)	3.65	-0.191 (inactive)	0.0958	0.547	1.03	0.11
[N-]=[N+]=Nc1ccccc1C[C@@]1(C(=O)O)N=C(c2ccc(OCCCO)cc2)O[C@@H]1c1ccccc1	0.0693	-0.518	0.0248	0.303	1.35	1.75	1.24	0.835 (inactive)	0.827	-0.0765	0.616	-0.0525 (inactive)	-0.85 (inactive)	-1.45 (inactive)	3.43	-0.0393 (inactive)	0.0917	-0.272	0.697	-0.0952
C[N+](C)(C)CCCC[C@@H]1NC(=O)[C@@H]2C[C@H](C(=O)O)[C@H](c3ccc(O)cc3)N2C1=O	1.26	-0.752	-0.119	-0.695	-1.77	-0.0673	-0.118	0.0902 (inactive)	-0.639	-0.137	-0.701	0.151 (inactive)	0.229 (inactive)	-1.27 (inactive)	-0.972	0.0772 (inactive)	-0.0943	-0.342	-0.694	-0.269
Cc1ccc(F)cc1S(=O)(=O)N[C@@H]1CCN(Cc2ccc(OC(C)C)cc2)C1	-0.0929	0.571	-0.115	-0.209	-0.863	-0.136	0.288	-1.22 (inactive)	-0.192	-0.257	-0.43	-1.01 (inactive)	-14.4 (active)	-0.839 (inactive)	-0.526	-19.6 (active)	-0.218	0.313	-0.877	-0.273
Cc1ccc(S[C@]2(C(=O)NCCN3CCOCC3)CC(=O)N(Cc3ccccc3C(F)(F)F)[C@@H]2c2ccc(CO)cc2I)cc1	0.273	-0.245	-0.0876	-0.36	-0.103	2.09	1.23	-0.883 (inactive)	-0.295	-0.236	0.783	-1.57 (inactive)	-4.24 (inactive)	0.176 (inactive)	1.2	-0.28 (inactive)	-0.145	-0.586	-0.689	-0.233
C=C(C(=O)CC[C@H](OC(=O)c1cccnc1)c1ccc(CO)o1)C(C)C	-0.201	0.674	-0.0415	0.467	0.355	0.904	1.25	0.0619 (inactive)	0.28	-0.121	1.51	-1.23 (inactive)	-0.796 (inactive)	-0.719 (inactive)	1.34	-0.605 (inactive)	0.152	1.02	0.623	0.0504
[N-]=[N+]=NCc1ccccc1C[C@@]1(C(N)=O)N=C(c2ccc(OCCCO)cc2)O[C@@H]1c1ccccc1CN=[N+]=[N-]	0.517	-0.186	-0.0469	0.972	1.53	1.01	1.19	1.56 (inactive)	0.544	-0.0645	1.22	0.656 (inactive)	-0.0127 (inactive)	0.0339 (inactive)	2.94	0.585 (inactive)	0.123	-0.0392	0.808	0.263
COCCCNC(=O)[C@@H]1c2ccccc2C(=O)N(Cc2ccccc2C(F)(F)F)[C@H]1c1ccc(CO)cc1	0.6	0.054	-0.0284	-0.445	-0.356	0.068	1.16	0.421 (inactive)	0.0584	-0.0726	0.12	-0.409 (inactive)	-0.514 (inactive)	-0.368 (inactive)	0.73	0.598 (inactive)	-0.0855	-0.789	-0.941	-0.0146
O=C1OCC=C[C@H]2OC34C=CCN(c5ccc(Cl)cc5)C(=O)[C@H]3N(CCCCCO)C(=O)[C@@H]4[C@@H]12 (stereo not given in full)	0.716	1.77	-0.163	-0.815	-1.07	-0.0571	1.06	-0.633 (inactive)	-0.354	-0.236	-0.449	-0.984 (inactive)	-1.03 (inactive)	-0.497 (inactive)	2.58	1 (inactive)	-0.117	-1.64	-0.68	-0.208
